Experimental data published in PubChem BioAssay AID1159580 (chemical genetic matrix, 2015).
About 2,000 (36%) of roughly 5,500 compounds were called active. Roughly 18% stayed inconclusive and do not appear here. Cut-off read from the data, not from the text of the source: active = normalized growth mostly below about 0.91 (no sharp cut-off); inconclusive = no clear call, values can overlap the other calls; inactive = mostly above about 0.92. The list shows a part of the results.

Experiment: chemical genetic growth profiling, strain panel (AID 1159580);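 note: tested at 20 µM; growth read once vehicle control cultures reached saturation at 30 °C; 1 = growth at the plate median or of vehicle wells; lower values mean less growth of the strain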
Conditions: growth OD

Measured: normalized growth

CC1(C)C(=O)[C@@H]2C[C@@]3(O)C4=CC(=O)O[C@@H](c5ccoc5)[C@]4(C)CCC3[C@@](C)(C2=O)[C@H]1CC(=O)O (some centres not stated)
inactive: S. cerevisiae deletion strains, locus YJR066W, strain TOR1, active compounds read low 0.941 | S. cerevisiae deletion strains, locus YKL009W, strain mrt4, active compounds read low 0.998 | S. cerevisiae deletion strains, locus YKL068W, active compounds read low 1 | S. cerevisiae deletion strains, locus YKL085W, strain MDH1 (second series), active compounds read low 0.99 | S. cerevisiae deletion strains, locus YKL085W, strain MDH1, active compounds read low 0.99 | S. cerevisiae deletion strains, locus YKL160W, strain elf1, active compounds read low 1.01 | S. cerevisiae deletion strains, locus YKR001C, strain vps1, active compounds read low 0.992 | S. cerevisiae deletion strains, locus YKR026C, strain gcn3, active compounds read low 1.01 | S. cerevisiae deletion strains, locus YKR091W, strain srl3, active compounds read low 1 | S. cerevisiae deletion strains, locus YLL001W, strain dnm1, active compounds read low 1.01 | S. cerevisiae deletion strains, locus YLL026W, active compounds read low 1.01 | S. cerevisiae deletion strains, locus YLL041C, strain sdh2, active compounds read low 1.01 | S. cerevisiae deletion strains, locus YLR027C, strain aat2, active compounds read low 1.01 | S. cerevisiae deletion strains, locus YLR039C, strain RIC1, active compounds read low 1.1 | S. cerevisiae deletion strains, locus YLR058C, strain SHM2, active compounds read low 1.01 | S. cerevisiae deletion strains, locus YLR102C, strain apc9, active compounds read low 0.997 | S. cerevisiae deletion strains, locus YLR113W, strain HOG1, active compounds read low 0.986 | S. cerevisiae deletion strains, locus YLR221C, strain rsa3, active compounds read low 1.01 | S. cerevisiae deletion strains, locus YLR258W, strain gsy2, active compounds read low 0.996 | S. cerevisiae deletion strains, locus YLR262C, strain YPT6 (second series), active compounds read low 1.01 | S. cerevisiae deletion strains, locus YLR262C, strain YPT6, active compounds read low 1.08 | S. cerevisiae deletion strains, locus YLR268W, strain sec22, active compounds read low 1 | S. cerevisiae deletion strains, locus YLR320W, strain mms22, active compounds read low 0.995 | S. cerevisiae deletion strains, locus YLR330W, strain CHS5, active compounds read low 1 | S. cerevisiae deletion strains, locus YLR342W, strain FKS1, active compounds read low 0.997 | S. cerevisiae deletion strains, locus YLR357W, strain rsc2, active compounds read low 1 | S. cerevisiae deletion strains, locus YLR370C, strain arc18, active compounds read low 1.01 | S. cerevisiae deletion strains, locus YLR371W, strain rom2, active compounds read low 1.01 | S. cerevisiae deletion strains, locus YLR384C, strain iki3, active compounds read low 0.992 | S. cerevisiae deletion strains, locus YLR418C, strain cdc73, active compounds read low 1 | S. cerevisiae deletion strains, locus YML016C, strain PPZ1, active compounds read low 1 | S. cerevisiae deletion strains, locus YML032C, strain rad52, active compounds read low 0.983 | S. cerevisiae deletion strains, locus YML120C, strain ndi1, active compounds read low 1.02 | S. cerevisiae deletion strains, locus YML124C, strain tub3, active compounds read low 1 | S. cerevisiae deletion strains, locus YMR058W, strain fet3, active compounds read low 1.02 | S. cerevisiae deletion strains, locus YMR078C, strain ctf18, active compounds read low 0.985 | S. cerevisiae deletion strains, locus YMR125W, strain sto1, active compounds read low 0.997 | S. cerevisiae deletion strains, locus YMR129W, active compounds read low 1 | S. cerevisiae deletion strains, locus YMR205C, strain PFK2, active compounds read low 0.999 | S. cerevisiae deletion strains, locus YMR223W, strain ubp8, active compounds read low 0.99 | S. cerevisiae deletion strains, locus YMR231W, strain pep5, active compounds read low 0.976 | S. cerevisiae deletion strains, locus YMR263W, strain SAP30, active compounds read low 1.02 | S. cerevisiae deletion strains, locus YMR307W, strain GAS1, active compounds read low 1.06 | S. cerevisiae deletion strains, locus YNL067W, strain RPL9B, active compounds read low 1 | S. cerevisiae deletion strains, locus YNL071W, strain lat1, active compounds read low 1.01 | S. cerevisiae deletion strains, locus YNL128W, strain TEP1, active compounds read low 1.02 | S. cerevisiae deletion strains, locus YNL183C, strain NPR1, active compounds read low 0.946 | S. cerevisiae deletion strains, locus YNL209W, strain ssb2, active compounds read low 1.03 | S. cerevisiae deletion strains, locus YNL233W, strain BNI4, active compounds read low 1.02 | S. cerevisiae deletion strains, locus YNL248C, strain rpa49, active compounds read low 1.02 | S. cerevisiae deletion strains, locus YNL250W, strain rad50, active compounds read low 1 | S. cerevisiae deletion strains, locus YNL271C, strain bni1, active compounds read low 1 | S. cerevisiae deletion strains, locus YNL298W, strain CLA4, active compounds read low 0.977 | S. cerevisiae deletion strains, locus YNL307C, strain MCK1, active compounds read low 0.99 | S. cerevisiae deletion strains, locus YNL322C, strain KRE1 (second series), active compounds read low 0.999 | S. cerevisiae deletion strains, locus YNR049C, strain mso1, active compounds read low 0.999 | S. cerevisiae deletion strains, locus YNR052C, strain pop2, active compounds read low 0.984 | S. cerevisiae deletion strains, locus YOL006C, strain TOP1, active compounds read low 1.09 | S. cerevisiae deletion strains, locus YOL012C, strain htz1 0.886 | S. cerevisiae deletion strains, locus YOL147C, strain pex11, active compounds read low 0.995 | S. cerevisiae deletion strains, locus YOR001W, strain rrp6, active compounds read low 1.03 | S. cerevisiae deletion strains, locus YOR061W, strain CKA2, active compounds read low 1.01 | S. cerevisiae deletion strains, locus YOR069W, strain VPS5, active compounds read low 1.01 | S. cerevisiae deletion strains, locus YOR070C, strain gyp1, active compounds read low 1.01 | S. cerevisiae deletion strains, locus YOR080W, strain dia2, active compounds read low 1 | S. cerevisiae deletion strains, locus YOR083W, strain WHI5, active compounds read low 1 | S. cerevisiae deletion strains, locus YOR106W, strain vam3, active compounds read low 1.01 | S. cerevisiae deletion strains, locus YOR136W, strain idh2, active compounds read low 0.989 | S. cerevisiae deletion strains, locus YOR144C, strain elg1, active compounds read low 0.989 | S. cerevisiae deletion strains, locus YOR184W, strain ser1, active compounds read low 1.01 | S. cerevisiae deletion strains, locus YOR231W, strain MKK1, active compounds read low 0.998 | S. cerevisiae deletion strains, locus YOR265W, strain rbl2, active compounds read low 1.02 | S. cerevisiae deletion strains, locus YOR270C, strain vph1, active compounds read low 1.06 | S. cerevisiae deletion strains, locus YOR290C, strain snf2, active compounds read low 1.01 | S. cerevisiae deletion strains, locus YOR316C, strain cot1, active compounds read low 0.994 | S. cerevisiae deletion strains, locus YPL051W, strain arl3, active compounds read low 1.05 | S. cerevisiae deletion strains, locus YPL078C, strain atp4, active compounds read low 1.01 | S. cerevisiae deletion strains, locus YPL106C, strain sse1, active compounds read low 1.04 | S. cerevisiae deletion strains, locus YPL240C, strain hsp82, active compounds read low 1.01 | S. cerevisiae deletion strains, locus YPL241C, strain CIN2, active compounds read low 1.01 | S. cerevisiae deletion strains, locus YPL256C, strain CLN2, active compounds read low 0.984 | S. cerevisiae deletion strains, locus YPR119W, strain clb2, active compounds read low 0.991 | S. cerevisiae deletion strains, locus YPR141C, strain kar3, active compounds read low 1.01 | S. cerevisiae deletion strains, locus YPR163C, strain tif3, active compounds read low 0.99 | S. cerevisiae deletion strains, locus YPR167C, strain met16, active compounds read low 1 | S. cerevisiae deletion strains, strain wtn01, active compounds read low 1.01 | S. cerevisiae strains, strain wild type, active compounds read low 1.01
